Source: PubChem BioAssay (Sanford-Burnham Center for Chemical Genomics)
CYP2C9 inhib: blockers of cytochrome P450 2C9 activity – biochemical, luminescence, ADME assay, primary screen. CYP2C9 Supersomes, luciferin-H conversion. inhibition, % at 5 µM. 20% of 96,000 active. AID 777, 2007;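 active = blocking of liver enzyme CYP2C9 beyond about 50% at 5 µM, limit read from the data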
Mac1 fbg inh: inhibitors of CD11b/CD18 adhesion to fibrinogen, primary screen, K562 cells, luminescence; ATPlite luminescence; Mn2+ added to activate the integrin; Integrin beta-2 (Homo sapiens) + Integrin alpha-M (Homo sapiens), P05107+P11215; AID 1497, 2009; 0.54% of 93,000 active; inhibition, % at 10 µM;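 active = primary inhibition of 50% or more at 10 µM, then 40% or more on retest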
CD11b adhes enh: enhancers of CD11b/CD18 adhesion to fibrinogen, primary screen, K562 cells, luminescence; ATPlite luminescence; Integrin beta-2 (Homo sapiens) + Integrin alpha-M (Homo sapiens), P05107+P11215; activation, % at 10 µM; 0.07% of 93,000 active;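 active = 10 µM primary screen giving 50% or more activity, confirmed by 40% or more on retest at that dose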
CYP2C19 inhib: blockers of cytochrome P450 2C19 activity – biochemical, luminescence, ADME assay, primary screen; CYP2C19 Supersomes, luciferin-H EGE luminescence, 30 min; P33261; inhibition, % at 5 µM; AID 778, 2007; 21% of 96,000 active;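 active = CYP2C19 inhibition above a set limit at 5 µM in the primary screen, cut at about 50% in these data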;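 note: plate controls were negative control wells for no effect and 2.5 mM tranylcypromine positive control for full effect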
Target sequence (P33261 whole entry, looked up): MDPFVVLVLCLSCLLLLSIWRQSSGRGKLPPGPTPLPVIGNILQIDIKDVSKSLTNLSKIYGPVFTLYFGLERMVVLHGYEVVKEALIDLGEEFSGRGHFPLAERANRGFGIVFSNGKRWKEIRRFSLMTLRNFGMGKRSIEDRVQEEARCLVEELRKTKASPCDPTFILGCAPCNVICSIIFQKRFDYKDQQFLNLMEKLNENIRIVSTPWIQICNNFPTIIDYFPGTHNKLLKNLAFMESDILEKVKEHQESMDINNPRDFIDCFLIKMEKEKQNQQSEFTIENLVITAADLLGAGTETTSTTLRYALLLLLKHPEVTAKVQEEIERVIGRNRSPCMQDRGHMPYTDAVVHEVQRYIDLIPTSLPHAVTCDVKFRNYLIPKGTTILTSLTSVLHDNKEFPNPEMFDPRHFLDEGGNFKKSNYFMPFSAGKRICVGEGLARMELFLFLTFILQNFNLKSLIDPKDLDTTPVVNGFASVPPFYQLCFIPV
CYP2C9 activ: human CYP2C9 activators, primary screen, biochemical, luminescence | Cytochrome P450 2C9 (Homo sapiens), P11712 | 1.4% of 96,000 active | recombinant CYP2C9, luciferin-H conversion; active compounds read high; factor 1 = untreated enzyme, 0 = blocked | activation factor at 5 µM;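 active = activation factor of 2 or more for CYP2C9 at a 5 µM dose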;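 note: 0 = sulfaphenazole-blocked wells and 1 = vehicle-only wells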
CYP2C19 act: human CYP2C19 activators, primary screen, biochemical, luminescence; recombinant CYP2C19, luciferin-H EGE luminescence; active compounds read high; 0 = fully inhibited enzyme, 1 = untreated enzyme; 96,000 tested, under 10 active; Cytochrome P450 2C19 (Homo sapiens), P33261; activation factor at 5 µM;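 active = activation factor of at least 2 at 5 µM in the primary screen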;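 note: 0 = wells with 2.5 mM tranylcypromine and 1 = vehicle-only wells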
* marks the source's active call; other numbers are inactive results; . = no result shown. This is a sample that favours compounds with a hit; in the whole collection about 28% have one here.

SMILES	CYP2C9 inhib	Mac1 fbg inh	CD11b adhes enh	CYP2C19 inhib	CYP2C9 activ	CYP2C19 act
COc1ccc(-c2nnc(SCC(=O)NC(=O)NCc3ccccc3)o2)cc1	-95	-8	12	42	1.9	0.6
C=CCN(Cc1cc(OC)ccc1OC)S(=O)(=O)N(C)C	64*	2	-4	96*	0.4	0
CC(=O)N1CCCc2cc(S(=O)(=O)NCc3ccc(C)cc3)ccc21	0	5	3	82*	1	0.2
CCOc1ccc(S(=O)(=O)Nc2cc(OC)c(OC)cc2C(=O)O)cc1	73*	-11	2	32	0.3	0.7
Clc1ccc(OCCCCSc2ncccn2)cc1	18	11	4	10	0.8	0.9
COc1ccc2c(c1)C(=O)CC(c1ccccc1F)O2 (stereo unspecified)	-13	.	.	87*	1.1	0.1
COc1cc(-n2nc(C)c3c2OC(N)=C(C#N)C3c2ccccc2)c(Cl)c(Br)c1O (stereo unspecified)	99*	101	-8	99*	0	0
CCOC(=O)Cc1csc(SCC(=O)N2CCN(c3ccc(OC)cc3)CC2)n1	45	1	-4	16	0.5	0.8
Cn1c(=O)oc2cc(S(=O)(=O)NCc3ccncc3)ccc21	81*	15	-5	98*	0.2	0
COC(=O)c1sc2ccccc2c1-n1cccc1C(=O)C(=O)Nc1ccc(OC)cc1	101*	.	.	42	0	0.6
CC(=O)c1ccc(NC(=O)Nc2ccccc2)cc1	63*	3	1	50*	0.4	0.5
CCCNC(=O)COC(=O)CCC(=O)c1ccc(F)cc1	-12	8	-5	16	1.1	0.8
COc1ccc(NC(C#N)c2ccccc2OCc2ccccc2)cc1 (stereo unspecified)	.	24	-4	.	.	.
Cc1cccc(NC(=S)NNC(=O)c2csc3c2CCC(C)C3)c1 (stereo unspecified)	43	6	-3	25	0.6	0.8
CC1=CC(C)(C)N(C(=O)CSc2nnc(N)s2)c2cc(C)c(C)cc21	70*	.	.	77*	0.3	0.2
CCc1ccc(C2CC(c3ccco3)=NN2S(C)(=O)=O)cc1 (stereo unspecified)	40	.	.	62*	0.6	0.4
CCOc1ccccc1NC(=O)CSc1ccccc1	-257	-8	-4	51*	3.6*	0.5
COc1ccc(NC(=O)Cn2c(C)cc(=O)c3cccc(OC)c32)cc1	6	-2	-1	3	0.9	1
CC(=O)Oc1ccc(OC(C)=O)c(SCCCCCN2CCOCC2)c1	-4	.	.	9	1	0.9
O=c1c2ccccc2nc(N2CCN(c3ccccc3)CC2)n1Cc1ccccc1	71*	0	-4	30	0.3	0.7
COc1cc(/C=C2\SC(c3ccc(C)cc3)=NC2=O)cc(OC)c1OC	63*	-36	12	22	0.4	0.8
CC1CCCC(C)N1C(=O)CSc1nnc(COc2ccccc2)n1-c1ccccc1 (stereo unspecified)	42	-13	0	65*	0.6	0.4
Cc1ccc(C(=O)NCc2ccc3c(c2)OCO3)cc1S(=O)(=O)N1CCOCC1	76*	-2	1	66*	0.2	0.3
COc1cccc(C(=O)Nc2ccc(NC(C)=O)cc2)c1	12	-5	-5	27	0.9	0.7
N#Cc1c(N)n[nH]c1CCCN	14	-5	-1	-10	0.9	1.1
SMILES	CYP2C9 inhib	Mac1 fbg inh	CD11b adhes enh	CYP2C19 inhib	CYP2C9 activ	CYP2C19 act
COc1cccc(NC(=O)CNC(C)CCC(C)C)c1 (stereo unspecified)	26	-8	-2	79*	0.7	0.2
c1ccc(-c2ccc(-c3ccccn3)nn2)nc1	18	-7	2	56*	0.8	0.4
CC(=O)NCCC(=O)Nc1ccc(C)c(F)c1	10	-44	0	10	0.9	0.9
O=C(O)CCC1COc2ccccc2O1 (stereo unspecified)	3	-18	11	-2	1	1
CC1CCc2nc(NC(=O)CSc3nc4ccccc4o3)sc2C1 (stereo unspecified)	43	22	-4	22	0.6	0.8
COC(=O)C1=C(N)OC2=C(C(=O)CC(C)(C)C2)C1c1ccoc1 (stereo unspecified)	55*	1	-4	47	0.5	0.5
Clc1ccccc1C1CC(c2ccccc2)Nc2ncnn21 (stereo unspecified)	40	-3	-1	38	0.6	0.6
CCOC(=O)c1c(C2COc3ccccc3O2)csc1NC(=O)c1ccco1 (stereo unspecified)	48	.	-3	-4	0.5	1
COC(=O)C1=C(C)N=C2SC(C)C(=O)N2C1c1cccs1 (stereo unspecified)	11	-5	3	30	0.9	0.7
CCn1c(C(O)c2ccccc2)nc2ccccc21 (stereo unspecified)	16	3	-2	91*	0.8	0.1
O=C(O)CC(c1ccccc1)c1ccccc1	52*	16	0	-5	0.5	1.1
Cc1nnc(SCC(=O)Nc2cccc(S(=O)(=O)N(C)c3ccccc3)c2)s1	.	18	-1	.	.	.
CCOCCCNCc1ccc(OC)c(OC)c1	61*	-2	0	8	0.4	0.9
O=C1CSC(c2c(F)cccc2Cl)N1c1cccc(F)c1 (stereo unspecified)	-107	.	.	20	2.1*	0.8
COc1ccc(CCNC(=O)c2nc3ncccn3n2)cc1OC	10	-21	0	5	0.9	1
COc1ccc2c(c1)-c1c(ssc1=S)C(C)(C)N2C(=O)CSC1=NCCS1	73*	-35	3	72*	0.3	0.3
CNc1oc(Cc2cccc3ccccc23)nc1C#N	34	5	-7	96*	0.7	0
O=C(Nc1ccccc1C(=O)NCc1cccnc1)c1ccco1	54*	-8	2	78*	0.5	0.2
O=C1c2ccccc2C(Nc2ccccc2F)N1c1cccnc1 (stereo unspecified)	16	-11	-1	36	0.8	0.6
CCc1ccc(-c2cc(C(=O)Nc3ccc(S(=O)(=O)NC(C)=O)cc3)c3ccccc3n2)cc1	3	29	-5	18	1	0.8
O=C(NCc1ccco1)c1cccc(Nc2nc3ccc(Br)cc3[nH]2)c1	91*	44	0	34	0.1	0.7
O=c1cc2c(nn1Cc1c(Cl)cccc1Cl)-c1ccccc1CC2	50*	-4	12	36	0.5	0.6
